High-throughput results as filed in PubChem BioAssay.
Sampled rows, rich in hits. Any-hit rate of the full collection: about 3.5%.
TEAD-YAP block = TEAD-YAP interaction inhibition. HEK-TIYL cells, TEAD-Gal4/YAP UAS-luciferase luminescence. inhibition, % at 9.12 µM. 640,000 tested, 1.4% active; in the data active = inhibition above about 32%;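 also: 0% = median of test compound wells and 100% = reference inhibitor wells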
GPR151 ag = human GPR151 activation | Q8TDV0 | PathHunter beta-arrestin GPR151 cells, luminescence | activation, % at 11.2 µM | 650,000 tested, 1% active | AID 1508602; in the data active = activation above about 4.9%;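 also: 0% = median of compound wells and 100% = cells with positive control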
FBW7 act = activators of human E3 ligase FBW7. AlphaScreen FBW7–phospho-cyclin E peptide binding, activator screen. normalized activity (activation), % at 26.1 µM. 650,000 tested, 0.13% active. AID 1259310; in the data active = normalized activity above about 1.9%;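 also: purified mutant Fbw7 with reduced substrate affinity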
Target sequence (Q969H0 whole entry, looked up): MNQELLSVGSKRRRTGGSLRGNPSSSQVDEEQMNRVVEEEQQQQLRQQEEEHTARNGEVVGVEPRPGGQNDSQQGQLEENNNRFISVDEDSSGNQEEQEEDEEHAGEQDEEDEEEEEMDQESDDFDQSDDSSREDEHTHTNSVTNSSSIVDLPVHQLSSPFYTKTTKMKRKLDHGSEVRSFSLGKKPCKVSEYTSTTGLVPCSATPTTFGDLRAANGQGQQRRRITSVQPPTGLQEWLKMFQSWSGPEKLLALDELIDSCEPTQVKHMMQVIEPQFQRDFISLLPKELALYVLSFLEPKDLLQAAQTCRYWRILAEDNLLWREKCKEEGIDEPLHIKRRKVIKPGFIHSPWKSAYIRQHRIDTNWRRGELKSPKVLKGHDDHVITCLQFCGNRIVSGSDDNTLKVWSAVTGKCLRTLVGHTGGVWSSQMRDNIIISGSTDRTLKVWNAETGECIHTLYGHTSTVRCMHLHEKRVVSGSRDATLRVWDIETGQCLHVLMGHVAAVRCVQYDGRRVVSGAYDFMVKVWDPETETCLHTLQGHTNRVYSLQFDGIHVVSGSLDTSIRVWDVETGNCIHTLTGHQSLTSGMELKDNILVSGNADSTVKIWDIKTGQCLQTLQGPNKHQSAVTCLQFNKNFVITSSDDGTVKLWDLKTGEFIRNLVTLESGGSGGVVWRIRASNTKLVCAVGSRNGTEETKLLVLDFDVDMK
MITF inh = blocks human microphthalmia-associated transcription factor; inhibition, % at 2.6 µM; 650,000 tested, 0.91% active; AID 1259374; O75030; AlphaScreen MITF homodimerization, bead proximity signal; in the data active = inhibition above about 50%;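 also: 0% = vehicle wells with protein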
* = called active by the depositor; nt = not tested or not shown.

SMILES | TEAD-YAP block | GPR151 ag | FBW7 act | MITF inh
Cc1cc(-c2nnc(CCC(=O)N(Cc3c(C)nn(C)c3C)C(C)C)o2)c(C)o1 | -17.5 | -0.3 | -0.1 | -8.5
O=C(Nc1ccc(O)cc1C(=O)O)c1ccc([N+](=O)[O-])cc1 | 3.2 | -0.7 | -0.4 | 51.8*
Cc1nc2c(-c3ccc(F)cc3)c(C)nn2c(C)c1CCC(=O)NCCCOC(C)C | 1.6 | -0.9 | 0.8 | 19.4
CC(=O)Oc1cccc(N2C(=O)c3ccc(Oc4ccc(N)cc4)cc3C2=O)c1 | 11.4 | -1.1 | -0.5 | 6.7
COc1cc(Nc2nc(-c3ccc(N4CCOCC4)nc3)nc3nc[nH]c23)cc(OC)c1OC | 52.4* | -1.4 | 0.8 | 21.3
CC(=O)c1cccc(Oc2ccc(-c3cnc4ccccc4n3)cc2[N+](=O)[O-])c1 | -8.1 | 1.5 | -0.1 | -3.6
c1ccc(-n2cnc3c(NC4CC4)nc(Nc4ccc(-n5ccnc5)cc4)nc32)cc1 | 41.1* | 0.6 | -0.3 | -0.2
CCc1ccc(-c2nc(CSCC(=O)NCCN(C)C)c(C)o2)cc1 | 38.5* | -1.1 | 0.2 | 18.1
O=c1cc2oc3cc(O)c(O)cc3c(-c3ccc([N+](=O)[O-])o3)c-2cc1O | 5.7 | -1.3 | -0.4 | 105.9*
O=C(c1cnc(N2CCN(c3ncccn3)CC2)c2ccccc12)N1CCN(Cc2ccc3c(c2)OCO3)CC1 | 60.8* | -0.6 | 0.0 | 14.1
O=C1CCCN1CCn1cnc2c(NCc3ccccc3)nc(NCc3cccnc3)nc21 | 0.0 | -2.0 | 0.5 | 4.0
C=COCCNC(=O)C(=O)Nc1cccc(OC)c1 | -34.0 | -2.1 | 0.2 | 15.7
COc1cccc(C2C=C(c3ccc(C)cc3)Nc3ncnn32)c1 (stereo unspecified) | 53.7* | 1.6 | 0.0 | 16.4
O=C(O)CCCNC(=O)Cc1c[nH]c2ccccc12 | -5.3 | 0.7 | 0.2 | -6.7
COc1ccc(CCNC(=O)C(=O)NC2CCCCC2)cc1OC | -2.6 | 4.1 | 0.0 | 3.8
Cc1cc(NC(=O)CSc2nc3ccccc3c(=O)[nH]2)no1 | 54.8* | 0.5 | -0.2 | 1.6
Cc1ccc(/C=N/NC(=O)c2ccccc2O)c(O)c1 | 24.6 | -0.5 | 0.0 | 8.6
COc1ccc(-c2cn3ccccc3n2)cc1F | 54.7* | -8.4 | 0.3 | 8.6
NC(=O)COC(=O)/C=C/c1cccc(C(F)(F)F)c1 | 2.6 | 2.4 | 0.2 | 3.9
O=C(Nc1ccc(-c2ccn[nH]2)cc1)c1cccnc1 | 78.7* | -9.7 | 0.1 | -4.0
COc1cc(Nc2nc(Nc3cccnc3)nc3c2ncn3-c2ccsc2)cc(OC)c1OC | 24.6 | -0.5 | -0.1 | -1.3
CCCc1ccc(-c2ccc(OC(=O)C3CCCCC3)cc2)nc1 | 72.7* | -1.6 | -0.1 | 0.0
COc1ccc(-c2cc(C3CC3)nc(SCC(=O)c3ccc(Br)cc3)c2C#N)cc1 | -1.9 | -0.9 | 0.1 | 6.9
COc1ccc(-c2nc(N)n(C(=O)c3ccccc3OC)n2)cc1 | 40.0* | 1.4 | -0.1 | 8.6
CC(=O)c1cccc(NC(=O)/C(=C/c2ccccc2)NC(=O)c2ccccc2)c1 | -4.6 | 0.7 | -0.3 | -1.9
SMILES | TEAD-YAP block | GPR151 ag | FBW7 act | MITF inh
COCCCn1c(=O)[nH]c2ncc(-c3cnc(OC)nc3)nc21 | -3.1 | -1.0 | 2.2* | 15.2
CCCOc1ccc(/C=C2/C(=O)ON=C2C)cc1OCC | 2.5 | -0.9 | -0.1 | 41.9
CN(C)/C(CBr)=C1/N=C(c2ccccc2)OC1=O | -0.9 | -0.2 | 0.0 | -3.1
Cc1sc(NC(=O)c2ccc(Cl)s2)c(C(N)=O)c1-c1ccc(F)cc1 | 36.0* | 0.7 | 0.1 | 7.5
Cc1ccccc1C(=O)Nc1noc2ccccc12 | 43.3* | -12.5 | -0.1 | -1.5
Cc1ccc(/C=C2\SC(=S)N(CC(=O)Nc3ccc([N+](=O)[O-])cc3O)C2=O)cc1 | 1.9 | -1.9 | 0.6 | 13.4
CCOCCOC(=O)c1[nH]c2c(c1C)C(=O)CC(c1cc(OC)ccc1OC)C2 (stereo unspecified) | 45.4* | -0.5 | 0.0 | 4.7
COCCNc1cc(-c2ccncc2)nc(-c2ccccn2)n1 | 7.7 | -1.9 | -0.6 | 6.3
CCOc1cc(C(Nc2cccnc2)c2ccc3cccnc3c2O)ccc1O (stereo unspecified) | -2.3 | 2.3 | -0.1 | 4.7
Cc1cc(=O)[nH]c(N/N=C/c2ccc(O)cc2O)n1 | 1.7 | 1.4 | -1.2 | 75.7*
Nc1ccc(O)c(-c2nc3cc(N)ccc3o2)c1 | -23.8 | -6.4 | 0.1 | 5.6
O=C(c1ccc2cncc(-c3ccccc3)c2n1)N1CCC(O)CC1 | 50.9* | -0.3 | -0.8 | 6.5
C=CCNC(=O)C(=O)NCCc1c[nH]c2ccccc12 | 2.4 | 0.3 | 0.1 | 3.2
CCCOc1ccc(/C=N/Nc2nc(C)cc(=O)[nH]2)c(O)c1 | 85.6* | 1.8 | -0.8 | 34.3
COc1ccc(NS(=O)(=O)c2cc(C)ccc2OC)cc1OC | -0.3 | -1.6 | 0.8 | 2.9
NC(=O)c1sc2nc3c(c(-c4ccco4)c2c1N)CCC3 | 43.7* | 1.5 | -0.2 | -4.8
c1cnn(-c2ccnc(Nc3ccc(N4CCOCC4)cc3)c2)c1 | -37.0 | -3.3 | -0.3 | -11.3
O=C1C(Nc2ccc(O)cc2)=C/C(=N/S(=O)(=O)c2cccs2)c2ccccc21 | 97.4* | -1.8 | -0.6 | 29.4
C=CCn1c(=O)c2c(nc3n2CC(C)CN3c2cccc(Cl)c2C)n(C)c1=O (stereo unspecified) | -8.9 | 0.2 | -0.2 | -19.2
CC1(C)Oc2ccc(C(=O)N(CC(=O)NC3CCCCC3)Cc3ccccc3)cc2NC1=O | 3.6 | 1.0 | -0.1 | 9.9
CCc1ccc(OCC(=O)NCc2cccs2)cc1 | -21.9 | -0.2 | -0.1 | 0.8
Cc1cc(C(=O)N=c2sc3cc4c(cc3n2C)OCCO4)nn1C | 37.8* | -3.7 | -0.1 | 5.7
CCN(CC(=O)NC(C)C)C(=O)COC(=O)c1cc(F)c(F)cc1Cl | 1.3 | -0.2 | 0.1 | -8.3
O=C1CC2(CCN(Cc3ccccc3)CC2)Oc2ccc(F)cc21 | 2.7 | -0.6 | 0.7 | -5.0
Cc1ccc(-c2c3c(nc4sc(C(N)=O)c(N)c24)CCCC3)o1 | 5.8 | -0.2 | -0.2 | 55.3*
O=C1c2ccccc2C(=O)c2cc(S(=O)(=O)O)c(O)cc21 | -0.3 | -1.0 | -1.0 | 64.5*
CC1=C(C(=O)c2ccccc2)C(C)C(C(=O)c2ccccc2)=C(C)N1 | 1.8 | 0.2 | 0.1 | 9.3
C(=N\Nc1ccccn1)/c1sc(N2CCCCC2)nc1-c1cccs1 | 67.1* | -0.8 | 0.2 | 5.0
COc1ccc(CC(=O)N(CC#N)CC#N)cc1 | 2.6 | 1.3 | -0.1 | 7.4
